{"source": "the OligoGym collection", "data": [{"biological_target": "SLC25A5", "experiment": "pooled miR-30 sensor sort-seq; sequence = guide strand", "settings": "shRNA", "values": [{"sequence": "TATCTGATGACATTGGCCAGGT", "sensor-assay potency score (higher = more potent)": 0.271}, {"sequence": "TCACGAGCAATCTTCCGCCAGC", "sensor-assay potency score (higher = more potent)": -0.904}, {"sequence": "TTGTAGATCTTAACCAGGCAGT", "sensor-assay potency score (higher = more potent)": -0.456}, {"sequence": "TTGCTTCCCATTTTCAACCAGT", "sensor-assay potency score (higher = more potent)": -0.278}, {"sequence": "TCGGTAGATGATAATACCCTGC", "sensor-assay potency score (higher = more potent)": -0.461}, {"sequence": "TTGCTTATCTGCAGTGATCTGC", "sensor-assay potency score (higher = more potent)": -0.049}, {"sequence": "TTGCAGTGTCATAGATACCGAA", "sensor-assay potency score (higher = more potent)": -0.793}, {"sequence": "TTATCTGCAGTGATCTGCTTGC", "sensor-assay potency score (higher = more potent)": 0.187}, {"sequence": "TGCAGTGTCATAGATACCGAAG", "sensor-assay potency score (higher = more potent)": -1.43}, {"sequence": "TGCCTTTGTATTGCTTATCTGC", "sensor-assay potency score (higher = more potent)": -0.404}, {"sequence": "TACAAGACAAGCACAAAAGCAC", "sensor-assay potency score (higher = more potent)": 0.0644}, {"sequence": "TCTGCAGTGATCTGCTTGCTGG", "sensor-assay potency score (higher = more potent)": -0.995}, {"sequence": "AGATTTGTAGATCTTAACCAGG", "sensor-assay potency score (higher = more potent)": -1.69}, {"sequence": "ATGGATAGGAAGTCAACCCGGC", "sensor-assay potency score (higher = more potent)": -0.119}, {"sequence": "TTATCTTTGAAGGCGAAGTTAA", "sensor-assay potency score (higher = more potent)": -1.05}, {"sequence": "TTCTCTTGTCCACACCACCCAG", "sensor-assay potency score (higher = more potent)": -1.25}, {"sequence": "TTTGTATTGCTTATCTGCAGTG", "sensor-assay potency score (higher = more potent)": -0.375}, {"sequence": "TATAATGCCTTTGTATTGCTTA", "sensor-assay potency score (higher = more potent)": 0.347}, {"sequence": "TCTCTTGTCCACACCACCCAGG", "sensor-assay potency score (higher = more potent)": -0.852}, {"sequence": "TTCATCATACAAGACAAGCACA", "sensor-assay potency score (higher = more potent)": -1.02}, {"sequence": "TTTGTAGATCTTAACCAGGCAG", "sensor-assay potency score (higher = more potent)": -0.343}, {"sequence": "TTGTATTTATCTTTGAAGGCGA", "sensor-assay potency score (higher = more potent)": -0.168}, {"sequence": "TTGTATTGCTTATCTGCAGTGA", "sensor-assay potency score (higher = more potent)": -0.0407}, {"sequence": "TTCATCACGAGCAATCTTCCGC", "sensor-assay potency score (higher = more potent)": -0.132}]}]}
